Measured values as given in PubChem BioAssay (NCATS).
Results filed as inconclusive are left out. Active and inactive are the calls of the source. The call rests on the fitted dose curve; in most records, active means well fitted inhibition curve with a large enough effect; inconclusive means small, poorly fitted or top-dose-only effect; inactive means flat fitted curve, though single readings scatter.

Tests used:
[1] = qHTS profiling for inhibitors of Plasmodium falciparum proliferation (AID 504749);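 further: 0% = DMSO vehicle and full inhibition = artemisinin control; nearly all actives have a fitted effect of over 60% in size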; conditions: P. falciparum in erythrocytes, SYBR Green DNA, 72 h
How it was run: (§1)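 Each compound contacts P. falciparum-infected red blood cells for 72 h at 37 C; lysis buffer (Tris, EDTA, saponin, Triton X, SYBR Green I) is added and fluorescence measured next morning; values normalized to controls.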

3D7 = assay: as above; conditions: P. falciparum in erythrocytes, SYBR Green DNA, 72 h; series mostly up to 28.7 µM
How it was run: as §1

7G8 = assay: as above; conditions: P. falciparum in erythrocytes, SYBR Green DNA, 72 h; series mostly up to 28.7 µM
How it was run: as §1

AA1029 = assay: as above; conditions: P. falciparum in erythrocytes, SYBR Green DNA, 72 h; series mostly up to 28.7 µM
How it was run: as §1

AS120 = assay: as above; conditions: P. falciparum in erythrocytes, SYBR Green DNA, 72 h; series mostly up to 28.7 µM
How it was run: as §1

ATS189 = assay: as above; conditions: P. falciparum in erythrocytes, SYBR Green DNA, 72 h; series mostly up to 28.7 µM
How it was run: as §1

ATS95 = assay: as above; conditions: P. falciparum in erythrocytes, SYBR Green DNA, 72 h; series mostly up to 28.7 µM
How it was run: as §1

C2A = assay: as above; conditions: P. falciparum in erythrocytes, SYBR Green DNA, 72 h; series mostly up to 28.7 µM
How it was run: as §1

CP185 = assay: as above; conditions: P. falciparum in erythrocytes, SYBR Green DNA, 72 h; series mostly up to 28.7 µM
How it was run: as §1

CP191 = assay: as above; conditions: P. falciparum in erythrocytes, SYBR Green DNA, 72 h; series mostly up to 28.7 µM
How it was run: as §1

CP192 = assay: as above; conditions: P. falciparum in erythrocytes, SYBR Green DNA, 72 h; series mostly up to 28.7 µM
How it was run: as §1

CP194 = assay: as above; conditions: P. falciparum in erythrocytes, SYBR Green DNA, 72 h; series mostly up to 28.7 µM
How it was run: as §1

CP201 = assay: as above; conditions: P. falciparum in erythrocytes, SYBR Green DNA, 72 h; series mostly up to 28.7 µM
How it was run: as §1

CP203 = assay: as above; conditions: P. falciparum in erythrocytes, SYBR Green DNA, 72 h; series mostly up to 28.7 µM
How it was run: as §1

CP211 = assay: as above; conditions: P. falciparum in erythrocytes, SYBR Green DNA, 72 h; series mostly up to 28.7 µM
How it was run: as §1

CP215 = assay: as above; conditions: P. falciparum in erythrocytes, SYBR Green DNA, 72 h; series mostly up to 28.7 µM
How it was run: as §1

CP217 = assay: as above; conditions: P. falciparum in erythrocytes, SYBR Green DNA, 72 h; series mostly up to 28.7 µM
How it was run: as §1

CP237 = assay: as above; conditions: P. falciparum in erythrocytes, SYBR Green DNA, 72 h; series mostly up to 28.7 µM
How it was run: as §1

CP238 = assay: as above; conditions: P. falciparum in erythrocytes, SYBR Green DNA, 72 h; series mostly up to 28.7 µM
How it was run: as §1

CP247 = assay: as above; conditions: P. falciparum in erythrocytes, SYBR Green DNA, 72 h; series mostly up to 28.7 µM
How it was run: as §1

[2] = at 28.7 µM (top of the series), parasite line A
[3] = at 28.7 µM (top of the series), parasite line B
[4] = at 12.8 µM (top of the series), parasite line A
[5] = at 12.8 µM (top of the series), parasite line B

C=C(C)C1CC=C(C)CC1 (stereo not given)
inactive: activity, negative = inhibition [1, 2] 7.1% | activity, negative = inhibition [1, 3] 5.88% | Potency (3D7) | Potency (7G8) | Potency (AA1029) | Potency (AS120) | Potency (ATS189) | Potency (ATS95) | Potency (C2A) | Potency (CP185) | Potency (CP191) | Potency (CP192) | Potency (CP194) | Potency (CP201) | Potency (CP203) | Potency (CP211) | Potency (CP215) | Potency (CP217) | Potency (CP237) | Potency (CP238) | Potency (CP247)

CCCOc1cc(N)ccc1C(=O)OCCN(CC)CC
inactive: activity, negative = inhibition [1, 4] -3.32% | activity, negative = inhibition [1, 5] 4.44% | Potency (3D7) | Potency (7G8) | Potency (AA1029) | Potency (AS120) | Potency (ATS189) | Potency (ATS95) | Potency (C2A) | Potency (CP185) | Potency (CP191) | Potency (CP192) | Potency (CP194) | Potency (CP201) | Potency (CP203) | Potency (CP215) | Potency (CP217) | Potency (CP237) | Potency (CP238)

CC1CC(O)CC(C)(C)C1 (stereo not given)
inactive: activity, negative = inhibition [1, 2] -1.2% | activity, negative = inhibition [1, 3] 7.51% | Potency (3D7) | Potency (7G8) | Potency (AA1029) | Potency (AS120) | Potency (ATS189) | Potency (ATS95) | Potency (C2A) | Potency (CP185) | Potency (CP191) | Potency (CP192) | Potency (CP194) | Potency (CP201) | Potency (CP211) | Potency (CP215) | Potency (CP217) | Potency (CP237) | Potency (CP238) | Potency (CP247)

NCC[C@H](O)C(=O)N[C@@H]1C[C@H](N)[C@@H](O[C@H]2O[C@H](CN)CC[C@H]2N)[C@H](O)[C@H]1O[C@H]1O[C@H](CO)[C@@H](O)[C@H](N)[C@H]1O
inactive: activity, negative = inhibition [1, 2] -7.43% | activity, negative = inhibition [1, 3] 9.77% | Potency (3D7) | Potency (7G8) | Potency (AA1029) | Potency (AS120) | Potency (ATS189) | Potency (ATS95) | Potency (C2A) | Potency (CP185) | Potency (CP191) | Potency (CP192) | Potency (CP194) | Potency (CP201) | Potency (CP211) | Potency (CP215) | Potency (CP217) | Potency (CP237) | Potency (CP238) | Potency (CP247)

O=C(O)CCC(=O)c1ccc(-c2ccccc2)cc1
inactive: activity, negative = inhibition [1, 4] -3.71% | activity, negative = inhibition [1, 5] 12.2% | Potency (3D7) | Potency (7G8) | Potency (AA1029) | Potency (AS120) | Potency (ATS189) | Potency (ATS95) | Potency (C2A) | Potency (CP185) | Potency (CP191) | Potency (CP192) | Potency (CP194) | Potency (CP201) | Potency (CP203) | Potency (CP211) | Potency (CP217) | Potency (CP237) | Potency (CP238) | Potency (CP247)

C=CCOc1ccc(CC(=O)O)cc1Cl
inactive: activity, negative = inhibition [1, 2] 8.56% | activity, negative = inhibition [1, 3] 1.68% | Potency (3D7) | Potency (7G8) | Potency (AA1029) | Potency (AS120) | Potency (ATS189) | Potency (ATS95) | Potency (C2A) | Potency (CP185) | Potency (CP191) | Potency (CP192) | Potency (CP194) | Potency (CP201) | Potency (CP211) | Potency (CP215) | Potency (CP217) | Potency (CP237) | Potency (CP238) | Potency (CP247)

CCCc1nc(C(C)(C)O)c(C(=O)OCc2oc(=O)oc2C)n1Cc1ccc(-c2ccccc2-c2nn[nH]n2)cc1
inactive: activity, negative = inhibition [1, 2] -15.7% | activity, negative = inhibition [1, 3] -20.3% | Potency (3D7) | Potency (7G8) | Potency (AA1029) | Potency (AS120) | Potency (ATS189) | Potency (ATS95) | Potency (C2A) | Potency (CP185) | Potency (CP191) | Potency (CP192) | Potency (CP194) | Potency (CP201) | Potency (CP203) | Potency (CP211) | Potency (CP217) | Potency (CP237) | Potency (CP238) | Potency (CP247)

C[Se]CC[C@H](N)C(=O)O
inactive: activity, negative = inhibition [1, 2] 7.69% | activity, negative = inhibition [1, 3] 13.1% | Potency (3D7) | Potency (7G8) | Potency (AA1029) | Potency (AS120) | Potency (ATS189) | Potency (ATS95) | Potency (C2A) | Potency (CP185) | Potency (CP191) | Potency (CP192) | Potency (CP194) | Potency (CP201) | Potency (CP211) | Potency (CP215) | Potency (CP217) | Potency (CP237) | Potency (CP238) | Potency (CP247)

Cc1cc(C(=O)NCCc2ccc(S(=O)(=O)NC(=O)NN3CCCCCC3)cc2)no1
inactive: activity, negative = inhibition [1, 2] 7.09% | activity, negative = inhibition [1, 3] 6.94% | Potency (3D7) | Potency (7G8) | Potency (AA1029) | Potency (AS120) | Potency (ATS189) | Potency (ATS95) | Potency (C2A) | Potency (CP185) | Potency (CP191) | Potency (CP192) | Potency (CP194) | Potency (CP201) | Potency (CP203) | Potency (CP215) | Potency (CP217) | Potency (CP237) | Potency (CP238) | Potency (CP247)

c1ccc2c(c1)OCC(CN1CCCCC1)O2 (stereo not given)
inactive: activity, negative = inhibition [1, 2] 4.84% | activity, negative = inhibition [1, 3] 0.843% | Potency (3D7) | Potency (7G8) | Potency (AA1029) | Potency (AS120) | Potency (ATS189) | Potency (ATS95) | Potency (C2A) | Potency (CP185) | Potency (CP191) | Potency (CP192) | Potency (CP194) | Potency (CP201) | Potency (CP203) | Potency (CP211) | Potency (CP215) | Potency (CP217) | Potency (CP238) | Potency (CP247)

CCCCC(CC)CCC(CC(C)C)OS(=O)(=O)O (stereo not given)
inactive: activity, negative = inhibition [1, 2] -0.0494% | activity, negative = inhibition [1, 3] 5.85% | Potency (3D7) | Potency (7G8) | Potency (AA1029) | Potency (AS120) | Potency (ATS189) | Potency (ATS95) | Potency (C2A) | Potency (CP185) | Potency (CP191) | Potency (CP192) | Potency (CP194) | Potency (CP201) | Potency (CP211) | Potency (CP215) | Potency (CP217) | Potency (CP237) | Potency (CP238) | Potency (CP247)

CC(=O)Oc1cc(C(F)(F)F)ccc1C(=O)O
inactive: activity, negative = inhibition [1, 4] 7.13% | activity, negative = inhibition [1, 5] 12.5% | Potency (3D7) | Potency (7G8) | Potency (AA1029) | Potency (AS120) | Potency (ATS189) | Potency (ATS95) | Potency (C2A) | Potency (CP185) | Potency (CP191) | Potency (CP192) | Potency (CP194) | Potency (CP201) | Potency (CP211) | Potency (CP215) | Potency (CP217) | Potency (CP237) | Potency (CP238) | Potency (CP247)

NCC[C@H](O)C(=O)N[C@@H]1C[C@H](N)[C@@H](O[C@H]2O[C@H](CN)[C@@H](O)[C@H](O)[C@H]2O)[C@H](O)[C@H]1O[C@H]1O[C@H](CO)[C@@H](O)[C@H](N)[C@H]1O
inactive: activity, negative = inhibition [1, 2] 2.54% | activity, negative = inhibition [1, 3] 0.715% | Potency (3D7) | Potency (7G8) | Potency (AA1029) | Potency (AS120) | Potency (ATS189) | Potency (ATS95) | Potency (C2A) | Potency (CP185) | Potency (CP191) | Potency (CP192) | Potency (CP194) | Potency (CP201) | Potency (CP211) | Potency (CP215) | Potency (CP217) | Potency (CP237) | Potency (CP238) | Potency (CP247)
